# Source: PMC12136788
# Substitutions are numbered along the chain they refer to. The full ranking holds about 24,000 sequences; the median of “enrichment r” is about 0.99, and the highest 2% start at about 3.7. Many of the other results were omitted from the sample, so the highest values are more common in it than they were.
# T1: UNK ZnF1-3 (human, UniProt Q9C0B0 31-174)
# T1 sequence: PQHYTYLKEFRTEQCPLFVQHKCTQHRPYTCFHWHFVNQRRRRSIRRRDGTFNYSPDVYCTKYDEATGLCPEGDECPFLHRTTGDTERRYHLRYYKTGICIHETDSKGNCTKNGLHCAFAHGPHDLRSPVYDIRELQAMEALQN
# B1: chr9:127920631:127920632:-_ENSG00000119414_ENST00000456642|hu_mus|motif|central (ssRNA)
# RNA: GGGAGUUCUACAGUCCGACGAUCAAUACGGUCAGGCCACUUAGCCUUUAGUGCAAGAAGAUAAGUGAAGGUCUCCAAACGGUAGUAACCUCUGUCUACAAAAUCACCCAUAAAUAUGUAGUUUGUGUCAGGAACCUGACCUCCCAACAGAGGAUUGAGCAUCA
# B2: chr7:140404665:140404666:+_ENSG00000090266_ENST00000247866|hu_hu|hu_hu_hu_mus_False|1_1 (ssRNA)
# RNA: GGGAGUUCUACAGUCCGACGAUCUGCUCCUACUCGUCCAGAGAGUUUACAGUGUCAGUCCUCGUCAUCAGGAGGGAUUCCCAGUUCUUCAUCUGUCCACUGUGAAGGAUCUGGAUAUGAAAAGUGACCCAGCACAGCUUCUGACAACAGAGGAUUGAGCAUCA
# B3: chr7:109302599:109302600:-_ENSMUSG00000063550_ENSMUST00000070165|mus_mus|FALSE|FALSE (ssRNA)
# RNA: GGGAGUUCUACAGUCCGACGAUCAGAGUCAUCUUCUCCAUCCUGCUGAUUGUUCUCAUCAACAGGUUUGCUCAGGAAGCUAAAUCUUUCUCCAUUUUCUGGAUACUCAGAGGGUGAAGCUAGAUCUUCUGAAUCAUGAUUAACCAACAGAGGAUUGAGCAUCA
# B4: chr8:26227902:26227903:+_ENSG00000221914_ENST00000315985|hu_hu|motif|central (ssRNA)
# RNA: GGGAGUUCUACAGUCCGACGAUCGGAAUGCCAACCCUAAUUCACUUUGUCUUGAAAUAUAUACAGAUUGUUUGUAGUAGCGGCGGCAAUGAUAUUUUCCUUGGGGUGCCAGGCUGUGUGAAGGAUUUUCUUAUUGAAGUCUAGCAACAGAGGAUUGAGCAUCA
# B5: 16983635_16983755_221_5pUTR_ENSMUSG00000063358_ENSMUST00000069107|mouse|control|control (ssRNA)
# RNA: GGGAGUUCUACAGUCCGACGAUCGACCAUCUCCGGGCCCGCCGCCGCCGCCGCCGCCAUGUUGGCUGCACAGCCGCCGCCGCCGCCGCCGCCGCCGCGUUCGGUUCGACGCUUCGCGGCUGCCGCUCGACUUAUGCUGCGCUUCAACAGAGGAUUGAGCAUCA
# B6: chr3:179287964:179287965:+_ENSG00000136518_ENST00000429709|hu_hu|hu_hu_hu_mus_True|18_18 (ssRNA)
# RNA: GGGAGUUCUACAGUCCGACGAUCCUUGAGUGGUGAGAUGGCCUCCAUGUUCUCCCUGGGCACGCGGAGGGCAUUGGUGUCUAUGUAGUAGGUGGGCCCGCCCUGCUUGCCUUUGUCGCCAUCUAUUUCCAUCAUUGUACUUCCCAACAGAGGAUUGAGCAUCA
# B7: chr5:171327072:171327073:-_ENSG00000072803_ENST00000265094|hu_hu|FALSE|FALSE (ssRNA)
# RNA: GGGAGUUCUACAGUCCGACGAUCUACCAGCUCUGCUGCACACAGAGACCUGGCAUCCAGGUACGAAAGAAUGUUUUCUGCUAUGUGAUCUAAGCCUUGCUCUGGUAAAGCGGUAAUAAAGUCCCGCUGCAACAUGGGCUUCAGCAACAGAGGAUUGAGCAUCA
# B8: 97033003_97034721_1993_CDS_ENSG00000121152_ENST00000240423|human|control|control (ssRNA)
# RNA: GGGAGUUCUACAGUCCGACGAUCCCUGUGGUUUGCCUCUGCAUCUGCCUCCUUUCCGGAGAGCGCUGUCAGCAGACUCCACAUGCUCUGCUUCAGUUUCUUCAUGUCCAUCUUUUUGGCAGUCUUGGCAUAGUGAAUUUCAAUCAACAGAGGAUUGAGCAUCA
# B9: chr2:151796264:151796265:-_ENSMUSG00000027459_ENSMUST00000062047|mus_mus|motif|central (ssRNA)
# RNA: GGGAGUUCUACAGUCCGACGAUCUGUUCGGCUGGCCUCAGAUGGGGACACAGGACUAUCACACAAGUUGAUGAGGCUGCGGAGGAUGUCGAGGUCCAGUUGGGGCCGGCGGCCAGAACAGGGCAGGACUCGGCGACUGGGUGUCAACAGAGGAUUGAGCAUCA
# B10: chr17:38438176:38438177:+_ENSG00000171475_ENST00000323571|hu_mus|FALSE|FALSE (ssRNA)
# RNA: GGGAGUUCUACAGUCCGACGAUCCCCCCUGACCAUGUAGCUAGGGACUGAGAGUCACAGGGAAGGGAAAGCUUACACCUGGAAUGUGAAGAAUCUGAUUUACAGCUGAUGGCAGGUUGGGUUUCCAGAAGGGCAGACAGCGCACAACAGAGGAUUGAGCAUCA
# B11: chr14:76904430:76904431:+_ENSMUSG00000022010_ENSMUST00000022587|mus_mus|mus_mus_mus_hu_True|8_98 (ssRNA)
# RNA: GGGAGUUCUACAGUCCGACGAUCUGCAGCCAAAAACAGAGAGAGGGAAAAAAAGAGGGAACACCAGCAGCCUUGUAUAAGCUAGAUAAAAUCUUCUGGCUUUCCGCAGCCCAGGGAGAAACAGAAAUGGUGCUGGCUAAUUUACAACAGAGGAUUGAGCAUCA
# B12: chr6:144948378:144948379:-_ENSMUSG00000030268_ENSMUST00000111742|mus_mus|FALSE|FALSE (ssRNA)
# RNA: GGGAGUUCUACAGUCCGACGAUCAGGGAACACCAGGCCAGCAGGGCUGCAUGGGGAGCCCAAAUCUGCCCCAAUUAGAAACAAACAAACAAAAAAAAAACAACCAAAACAAAAAACAAAAGAACCUCACCAGCAAAAGAAACACAACAGAGGAUUGAGCAUCA
# B13: chr14:76904430:76904431:+_ENSMUSG00000022010_ENSMUST00000022587|mus_mus|mus_mus_mus_hu_True|58_98 (ssRNA)
# RNA: B11 RNA with U77C, G80A, U127A, G128C, U130G, G131C, C132A, U133G, G134C, G135C
# B14: chrX:71549762:71549763:+_ENSMUSG00000019087_ENSMUST00000019231|mus_mus|mus_mus_mus_hu_False|8_18 (ssRNA)
# RNA: GGGAGUUCUACAGUCCGACGAUCAAACCCGUGUACUUCUUAUUGUUAGCACAACAUCACCAGAAAACGAUAACGACAGCCAAGCAGGACAGACAGUUAAGUAGUACUUCCACACUCCGCAAAUUCAAGGAACCUCAAACCUUACAACAGAGGAUUGAGCAUCA
# B15: chr2:125499325:125499326:+_ENSMUSG00000091337_ENSMUST00000164756|mus_mus|FALSE|FALSE (ssRNA)
# RNA: GGGAGUUCUACAGUCCGACGAUCGAGCUCUUCGGUCAGUCGAUUGACAACCAUCAGCGAAAACAGCUCUUCGAUAAAAGCUAGCUGGUCGAAAGGGCUCUUCUCACACCGCGCCUGAAAGCCGCCAUCCAGGGCAUCUCCGGCCAACAGAGGAUUGAGCAUCA
# B16: chr1:163116941:163116942:-_ENSG00000143248_ENST00000313961|hu_mus|FALSE|FALSE (ssRNA)
# RNA: GGGAGUUCUACAGUCCGACGAUCACAAAGCAGUCAGAAAGAACCAAAAAAAAGAAAAAAAAAAGAAAAAGAAAAAAGUGAGGGCUCUUAGACAACAGAUCCACAUAACCAAACUAACAUGAGCGAAAGAGUUAGCAACACAGCCAACAGAGGAUUGAGCAUCA
# B17: chr3:9412954:9412955:+_ENSG00000134077_ENST00000452837|hu_mus|hu_hu_hu_mus_False|58_68 (ssRNA)
# RNA: GGGAGUUCUACAGUCCGACGAUCGGUUGAUAUCUCUUCUUUGAUGGCUGGAUUUUCAUAAUAGUCCAAGAUAUGAGAAUCUAAAGCGCUGCUGGCAUGCUUUUUCUUACCAUCUUUCUCAUCUGCUUUGUCUCCUUGUCCACACAACAGAGGAUUGAGCAUCA
# B18: chr16:94664741:94664742:+_ENSMUSG00000040785_ENSMUST00000117648|mus_hu|mus_mus_mus_hu_False|1_78 (ssRNA)
# RNA: GGGAGUUCUACAGUCCGACGAUCUGGUACUGAUCUUGGUAGCUGAUAUUCAGGAGAAAUGUUGGCCAAGGGUGUAUAUAUGCUGGUGUACUGGGGCAAACCUGGUAACACGUUUAUGUAUGCUGGCGGUGUCUGGGUGCCAAACAACAGAGGAUUGAGCAUCA
# B19: chr5:37680062:37680063:+_ENSMUSG00000029121_ENSMUST00000031004|mus_hu|mus_mus_mus_hu_False|1_8 (ssRNA)
# RNA: GGGAGUUCUACAGUCCGACGAUCUUUGGGUGUAGCUGGUACCUCGUACACAGGACCGUCAUACAUGCCCCUGGAAACCCCUUGCAAUCCAAAAACCUUAUUCCUGAUUUUGACGCGCUGGUACAGGUGCUCUGGGAAUGGCUUCAACAGAGGAUUGAGCAUCA
# B20: chrX:98862621:98862622:+_ENSMUSG00000034160_ENSMUST00000044475|mus_hu|mus_mus_mus_hu_False|18_28 (ssRNA)
# RNA: GGGAGUUCUACAGUCCGACGAUCCUGCAUCUCCUUUAGAGUGUUUCCCAUAUUAGAGUAGGCAUCAGCAAAGGUAGGACUGAUUCGAAUAGCCUCCUUAUAAUGCAUCAGUGCUUCCUGCAGCUUGCCCUGCUGCUGCAGUACCAACAGAGGAUUGAGCAUCA
# B21: chr7:135840685:135840686:-_ENSMUSG00000048170_ENSMUST00000057557|mus_mus|FALSE|FALSE (ssRNA)
# RNA: GGGAGUUCUACAGUCCGACGAUCCAACUCCCUUGAUUUAUCAAGGCCGACCCUGUUUCCUUGGUUAGCAGGGAAGAAUCUAAGGGACCACUGAUUGAUCUUCACACACAGCAGAUGAGAUUAACAGCAAGGUUCUAACUUUUCCAACAGAGGAUUGAGCAUCA
# B22: 128051196_128051651_161_3pUTR_ENSG00000163161_ENST00000285398|human|control|control (ssRNA)
# RNA: GGGAGUUCUACAGUCCGACGAUCCGCCGCCGAGGGAACCGCUUCCUGAGGGUCGUUCCCCGGGGCGUCCUCUUCAUCAUCCUCUUCAUCCUCAUAGUGCCGCUUCCUGGAUUUCUUCUUGUCGCGGUCCGCUCGGUCUCUUUUCAACAGAGGAUUGAGCAUCA
# Target: T1, UNK ZnF1-3
# Assay: nsRBNS (natural sequence RNA bind-n-seq); RBNS binding buffer (assumed for nsRBNS): 25 mM Tris pH 7.5, 150 mM KCl, 3 mM MgCl2, 0.01% Triton X-100, 500 ug/ml BSA, 20 U/ml SUPERase-In, 4 C; UNK is unkempt and MSI1 is Musashi-1; names of the RNAs are library labels; protein concentration not given here; high values mean tight binding
row,Binder,binding signal
1,B1,0.995 enrichment R
2,B2,1.35 enrichment R
3,B3,0.565 enrichment R
4,B4,1.11 enrichment R
5,B5,0.486 enrichment R
6,B6,0.497 enrichment R
7,B7,1.05 enrichment R
8,B8,0.375 enrichment R
9,B9,0.777 enrichment R
10,B10,1.6 enrichment R
11,B11,3.33 enrichment R
12,B12,7.87 enrichment R
13,B13,3.56 enrichment R
14,B14,1.46 enrichment R
15,B15,1.3 enrichment R
16,B16,10.6 enrichment R
17,B17,0.465 enrichment R
18,B18,0.93 enrichment R
19,B19,0.776 enrichment R
20,B20,1.08 enrichment R
21,B21,1.03 enrichment R
22,B22,0.493 enrichment R
